Experimental data taken from PubChem BioAssay (Tox21).
Results filed as inconclusive are left out. Unmarked numbers belong to inactive results. Active and inactive are the calls of the source. Calls come from the whole dose curve; as a rule, active = well fitted activation curve with a large enough effect in the repeat runs; inconclusive = weak or mixed curves; inactive = flat fitted curve, though single readings scatter.

assay: A CellTox Green Cytotoxicity Assay to monitor cytotoxicity in HepG2 cells - 8 hour (AID 1224890); settings: CellTox Green fluorescence; series mostly up to 76.8 µM; cytotoxicity increase: at the top concentration; note: nearly all actives have a fitted effect of over 45% in size
Description: National Center for Advancing Translational Sciences [NCATS]
NIH Chemical Genomics Center [NCGC]
U.S. Environmental Protection Agency [EPA]
National Institutes of Environmental Health Sciences [NIEHS]
National Toxicology Program [NTP]
Cell-based models are critical for drug discovery. Determining the natural cytotoxic effects resulting from test compounds is an essential research activity. A CellTox Green Cytotoxicity Assay to monitor cytotoxicity in real time of continues cell culture during 40 hours of the compound treatment was used to screen Tox21 10K library compounds in HepG2 cells. CellTox Green Cytotoxicity Assay is a nonlytic, homogeneous, biofluorescent method to measure cytotoxicity in cell culture after experimental manipulation. The assay system uses a proprietary asymmetric cyanine dye that is excluded from viable cells but preferentially stains the dead cell's DNA. […] Viable cells produce no appreciable increases in fluorescence. Therefore, the fluorescence signal produced by the binding interaction with dead cell DNA is proportional to cytotoxicity.
The mixture of HepG2 cell suspension and reagents were dispensed at 600cells/6 ul/well in 1536-well tissue culture treated black solid bottom plates using a Multidrop dispenser. After the assay plates were incubated at a 37 C/5% CO2 incubator for 5 hours, 23 nL of compounds dissolved in DMSO, positive and negative controls was transferred to the assay plate by a pintool work station. The plates were incubated at 37 C for 40 hours. The fluorescence intensity were measured at 0h, 8h, 16h, 24h, 32h and 40h time points using ViewLux plate reader during compound treatment.
% is set by controls: 0 for no effect and ±100 for the full control effect; potency is the fitted concentration of half-maximal effect.

Structure (SMILES)	cytotoxicity increase	Potency
OCC1CC2CC1C1CCC(CO)C21 (stereo not given)	0.532%	–
CCOC(=O)C1=NN(c2ccccc2)C(=O)C1	-5.96%	–
CCN(CCO)CCCC(C)Nc1ccnc2cc(Cl)ccc12 (stereo not given)	17.5% [at 6.97 µM]	–
Cn1c(NCCN(CCO)CCCc2ccc([N+](=O)[O-])cc2)cc(=O)n(C)c1=O	-1.03% [at 35.3 µM]	–
Cn1sccc1=O	–	inactive
Cc1c(Cn2ccnc2)c2ccccc2n1CCC(=O)O	-0.386% [at 35.3 µM]	–
CCCCCOC(=O)c1ccc(O)cc1	8.78%	–
CC(C)(C)c1cc(CCC(=O)OCC(COC(=O)CCc2cc(C(C)(C)C)c(O)c(C(C)(C)C)c2)(COC(=O)CCc2cc(C(C)(C)C)c(O)c(C(C)(C)C)c2)COC(=O)CCc2cc(C(C)(C)C)c(O)c(C(C)(C)C)c2)cc(C(C)(C)C)c1O	-4.76% [at 35.3 µM]	–
CCCCCCCCCCCCCCC1CO1 (stereo not given)	0.135%	–
CC[C@]12CCCN3CCc4c(n(c5ccccc45)C(=O)C1)[C@@H]32	0.329% [at 35.3 µM]	–
COCCCCCCCCOCCC[Si](C)(O[Si](C)(C)C)O[Si](C)(C)C	-6.37%	–
CC(=O)N(CC(=O)N(C)C)c1ccccc1	3.86% [at 35.3 µM]	–
Cn1c(N)nc2nc[nH]c2c1=O	5.6%	–
CCN(CC)C(C)=O	0.861%	–
O=C(NS(=O)(=O)/C=C/c1cccs1)c1ccc(F)cc1Br	-9.78%	–
CCOc1ccc(NC(=O)CC(C)=O)cc1	-13.5%	–
C=Cc1c(C)c2cc3[nH]c(cc4nc(cc5nc(cc1[nH]2)C(C)=C5CCC(=O)O)C(CCC(=O)O)=C4C)c(C)c3C=C	-14.8% [at 35.3 µM]	–
CCCCCCOC(=O)CCC	-8.19%	–
CC1CCc2cc(F)cc3c(=O)c(C(=O)O)cn1c23 (stereo not given)	0.806% [at 35.3 µM]	–
CCN(CC)CCc1nc(-c2ccccc2)no1	-0.765% [at 35.3 µM]	–

Structure (SMILES)	cytotoxicity increase	Potency
CC(C)(C)c1cc(CO)cc(C(C)(C)C)c1O	0.873%	–
CNS(=O)(=O)Cc1ccc2[nH]cc(CCN(C)C)c2c1	-12% [at 35.3 µM]	–
Cc1ncsc1CCO	3.32%	–
C=C(C)C(=O)OCCN(C)C	-1.8%	–
O=C(O)C1CCC(C(=O)O)CC1 (stereo not given)	-11.9%	–
Cn1c(=O)c2c(ncn2CC(O)CO)n(C)c1=O (stereo not given)	-3.07% [at 35.3 µM]	–
C=C(C)C(=O)OC(C)C	0.474%	–
CCCCOC(O)CC (stereo not given)	0.675%	–
CN1CCN(C2=Nc3cc(Cl)ccc3Nc3ccccc32)CC1	-5.21% [at 35.3 µM]	–
CN(C)CCCNCCCN	19.3%	–
CC1=CC(=O)/C(=C(/C)O)C(=O)O1	0.305%	–
NCCCOCCOCCOCCCN	1.39%	–
NC(N)=NN=C(/C=C/c1ccc([N+](=O)[O-])o1)/C=C/c1ccc([N+](=O)[O-])o1	–	9.52 µM (active)
O=C1[C@H](CC[C@H](O)c2ccc(F)cc2)[C@@H](c2ccc(O)cc2)N1c1ccc(F)cc1	1.49% [at 35.3 µM]	–
CC(C)(C)C(=O)OCOP(=O)(COCCn1cnc2c(N)ncnc21)OCOC(=O)C(C)(C)C	-10.5% [at 35.3 µM]	–
O=C(CCN1CCN2CCCC2C1)N1c2ccccc2Sc2ccc(Cl)cc21 (stereo not given)	7.39% [at 15.8 µM]	–
Cc1cc(CC(=O)O)c(C)n1-c1ccc(Cl)cc1	16.1% [at 35.3 µM]	–
CCCCCCCCCCCCCCCCCBr	-11.1% [at 15.8 µM]	–
C=C(C)C(=O)OCCOc1ccccc1	2.27%	–
COc1ccc([C@@H]2Sc3ccccc3N(CCN(C)C)C(=O)[C@@H]2OC(C)=O)cc1	-10.6% [at 35.3 µM]	–
